GRIN3A LBD mod: modulates the human NR3A ligand-binding domain; Tm shift relative to glycine control, % at 25 µM; 340,000 tested, 2.5% active; NR3A LBD differential scanning fluorimetry, Tm shift; 0% = protein alone, 100% = glycine-bound protein;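 active = melting temperature shift of at least 10% of the positive control shift, at one fixed dose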
MPTP block: blocks calcium-induced mitochondrial swelling; inhibition, % at 10 µM; 360,000 tested, 1.4% active; isolated mouse mitochondria, Ca2+ swelling absorbance, 30 min;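 active = inhibition of 50% or more, scaled per plate between neutral and stimulator controls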;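 note: 0% = DMSO wells given calcium and 100% = 1 mM EGTA wells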
CRFBP-R2 agonist: CRF-BP/CRF-R2 complex agonism | AID 588473 | activation, % at 13.2 µM | HEK293 CRF-R2/CRF-BP, calcium dye fluorescence (FLIPR); percent of saturating CRF peptide response | 350,000 tested, 0.46% active;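 active = activation of at least 50%, plus an integration ratio under a set limit after plate pattern correction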;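 note: plate controls were neutral control wells without compound for no effect and CRF at EC100 for full effect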
TMEM16A inh: blocks the mouse calcium-activated chloride channel TMEM16A; 310,000 tested, 1.2% active; HEK293 TMEM16A/YFP iodide influx fluorescence, ionomycin; Q8BHY3; normalized B-score (activity score, 25-100; higher = stronger inhibition) at 10 µM;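 active = ratio plate-corrected score three or more library SD toward inhibition, starting fluorescence score within five deviations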;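 note: score derived from kinetic fluorescence span divided by baseline fluorescence per well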
Target sequence (Q8BHY3 whole entry, looked up): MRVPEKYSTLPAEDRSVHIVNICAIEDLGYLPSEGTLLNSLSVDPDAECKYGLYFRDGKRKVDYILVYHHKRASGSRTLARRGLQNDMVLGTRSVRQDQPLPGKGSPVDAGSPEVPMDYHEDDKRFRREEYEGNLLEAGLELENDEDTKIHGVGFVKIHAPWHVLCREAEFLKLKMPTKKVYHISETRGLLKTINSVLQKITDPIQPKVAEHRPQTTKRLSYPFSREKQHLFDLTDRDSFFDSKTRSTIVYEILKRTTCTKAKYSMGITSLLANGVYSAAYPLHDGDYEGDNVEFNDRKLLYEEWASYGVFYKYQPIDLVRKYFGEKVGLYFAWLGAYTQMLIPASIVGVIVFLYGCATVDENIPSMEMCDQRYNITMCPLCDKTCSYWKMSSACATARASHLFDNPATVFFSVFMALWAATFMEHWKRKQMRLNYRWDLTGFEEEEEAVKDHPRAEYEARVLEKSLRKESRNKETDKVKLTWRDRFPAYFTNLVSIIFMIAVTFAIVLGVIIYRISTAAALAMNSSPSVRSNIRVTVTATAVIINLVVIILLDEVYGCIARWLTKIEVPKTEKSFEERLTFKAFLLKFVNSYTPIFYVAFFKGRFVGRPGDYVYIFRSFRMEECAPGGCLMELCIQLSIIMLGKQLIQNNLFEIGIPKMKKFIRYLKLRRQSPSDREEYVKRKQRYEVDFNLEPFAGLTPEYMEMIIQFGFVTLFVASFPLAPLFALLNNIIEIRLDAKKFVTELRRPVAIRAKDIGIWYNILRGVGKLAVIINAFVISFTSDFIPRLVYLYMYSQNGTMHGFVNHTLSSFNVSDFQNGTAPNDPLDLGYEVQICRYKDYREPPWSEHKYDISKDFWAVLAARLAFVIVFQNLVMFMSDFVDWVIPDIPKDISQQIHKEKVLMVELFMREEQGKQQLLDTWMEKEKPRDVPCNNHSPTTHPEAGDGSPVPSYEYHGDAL
TMEM16A act: activates or potentiates the mouse TMEM16A chloride channel; Q8BHY3; HEK293 TMEM16A/YFP-H148Q/I152L, iodide quench fluorescence; active compounds read low; B-score at 10 µM; 340,000 tested, 0.3% active; AID 623877;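 active = fluorescence-ratio B-score plate-corrected deviation score at least 3 library SD below zero, with starting fluorescence score within 5 deviations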;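 note: channel opened by trigger with iodide after compound preincubation; score built on the fluorescence ratio of max minus min over baseline; more negative score means more quench and so TMEM16A activation or potentiation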
CRFBP-R2 block: antagonists of CRF-binding protein/CRF-R2 receptor complex; 350,000 tested, 0.59% active; AID 588475; HEK293 CRF-R2/CRF-BP, CRF-induced calcium fluorescence; inhibition, % at 11.8 µM;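 active = inhibition of the ligand-induced calcium signal above about 50% at the single tested concentration, limit read from the data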
* hit, by the source's call; i = inactive; . = no result given. Rows were chosen to be rich in hits. Some 5.1% of all compounds tested hit in one or more screens of this group.

SMILES | GRIN3A LBD mod | MPTP block | CRFBP-R2 agonist | TMEM16A inh | TMEM16A act | CRFBP-R2 block
CC(=O)c1cccc(NC(=S)NC(=O)Cc2ccc(Cl)cc2)c1 | -8 | 0 | 63* | i | i | -87
CCN(CC)c1ccc(C=C2C(=O)OC(c3ccccc3)OC2=O)cc1 (stereo unspecified) | 32* | -3 | 2 | i | i | -47
Cc1ccc(-c2csc(Nc3ccc(S(N)(=O)=O)cc3)n2)o1 | 5 | 1 | 1 | i | i | 22
O=[N+]([O-])c1ccc(-c2nc(NCc3cccnc3)c3ccccc3n2)cc1 | 37* | 2 | 1 | i | i | -16
COc1ccc(C(=O)N/N=C2/SCC(=O)N2Cc2ccc3c(c2)OCO3)cc1OC | 11* | 0 | -3 | i | i | -68
Cc1ccc(Cc2c(C3CCCCC3)nc3ccc(Cl)cn23)cc1 | . | 0 | . | . | . | .
CN(c1ccc(C(=O)Nc2cccnc2)cc1)S(=O)(=O)c1ccccc1 | 3 | 0 | 0 | i | -5* | 3
COc1cccc(CN(C)C(=O)/C=C/c2ccc(S(=O)(=O)N3CCCCCC3)cc2)c1 | 24* | 0 | 0 | i | i | -10
COc1cccc(CNc2ncnc3cc(Cl)ccc23)c1 | 1 | 12 | -3 | . | i | 15
COc1ccc(NC(=O)c2ccc3nc[nH]c3c2)cc1 | 5 | 0 | 16 | i | i | -16
Cc1ccc(S(=O)(=O)CCC(=O)OCC(=O)NCCc2ccccc2)cc1 | 15* | 1 | -1 | i | i | -5
OCC1OC(n2cnc3c(/C=C(\O)c4ccccc4)ncnc32)C(O)C1O (stereo unspecified) | 3 | 2 | 0 | . | i | 17
CC(C(=O)Nc1ccc(OCc2ccccc2)cc1)N1CCCC1 (stereo unspecified) | 0 | 0 | 1 | i | i | -15
CC(C)CCn1nc(C(=O)Nc2nc3c(s2)CCCC3)c2ccccc2c1=O | -18 | 0 | 0 | i | i | -23
CCN1C(c2ccccc2)C(C)C(=O)C(C)C1c1ccccc1 (stereo unspecified) | -1 | -3 | 1 | i | i | 57*
CCc1ccc(Nc2nnc(SC(C)C(=O)NC3CC3)s2)cc1 (stereo unspecified) | -1 | -1 | 1 | . | i | 79*
O=C(CNCc1ccccc1)Nc1ccc(F)cc1 | 1 | 2 | 0 | i | i | -5
CCOc1ccccc1C(=O)N/N=C/c1coc2ccc(C)cc2c1=O | -3 | -2 | -1 | i | i | -10
COc1ccc(Cl)cc1C(=O)Nc1ccc2c(c1)OCO2 | 28* | 4 | -2 | i | i | 11
COc1ccc2cc(CN(CC3COCCO3)S(=O)(=O)c3ccccc3)c(=O)[nH]c2c1 (stereo unspecified) | -3 | -2 | -3 | . | i | -37
CC(NC(=O)c1ccc(NS(C)(=O)=O)cc1)c1ccccc1 (stereo unspecified) | -1 | -6 | 3 | i | i | -7
CCN(CC(=O)Nc1c(F)cccc1F)C(=O)c1ccc(OCC(=O)N2CCOCC2)c(OC)c1 | 1 | 0 | 0 | . | i | -9
O=C(N/C(=C\c1ccccc1)C(=O)N1CCOCC1)c1ccccc1Br | -2 | -2 | 0 | i | i | -4
O=[N+]([O-])c1nn(-c2ccc3c(c2)OCCO3)n(O)c1=NCc1ccc(F)cc1 | 13* | 0 | -3 | i | i | -6
Clc1ccc(Nc2nc(-c3cccnc3)cs2)cc1 | 13* | 1 | -1 | i | i | 0
CC1(C(=O)NS(=O)(=O)c2cccc(OC(F)F)c2)CCN1C(=O)CCc1cccs1 (stereo unspecified) | . | -1 | . | . | . | .
CCCCn1c(=O)nc2n(-c3ccccc3C)c3ccccc3cc-2c1=O | -3 | 1 | 3 | 25* | i | 5
O=C1C(C=NCc2ccccn2)=C(O)c2ccccc21 | -1 | -1 | 0 | 25* | i | -5
CC(=O)c1ccc(NS(=O)(=O)c2ccc3c(c2)CCC(=O)N3)cc1 | 2 | -2 | 0 | . | i | 0
O=C(COC(=O)COc1ccccc1)Nc1ccc(Br)cc1Br | -1 | -2 | -2 | . | i | 20

Screens: PubChem BioAssay, several laboratories
